EBI2 antag: EBI2 (human) antagonism; P32249; EBI2 beta-arrestin recruitment, luminescence, 7a,25-OHC stimulated; inhibition, % at 5 µM; actives 0.81% (n = 360,000); in the data active = inhibition above about 38%;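 note: enzyme fragment complementation signal reports receptor beta-arrestin coupling in cells; 0% = agonist plus DMSO wells and 100% = wells without agonist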
Target sequence (P32249 whole entry, looked up, the tested form may be a part): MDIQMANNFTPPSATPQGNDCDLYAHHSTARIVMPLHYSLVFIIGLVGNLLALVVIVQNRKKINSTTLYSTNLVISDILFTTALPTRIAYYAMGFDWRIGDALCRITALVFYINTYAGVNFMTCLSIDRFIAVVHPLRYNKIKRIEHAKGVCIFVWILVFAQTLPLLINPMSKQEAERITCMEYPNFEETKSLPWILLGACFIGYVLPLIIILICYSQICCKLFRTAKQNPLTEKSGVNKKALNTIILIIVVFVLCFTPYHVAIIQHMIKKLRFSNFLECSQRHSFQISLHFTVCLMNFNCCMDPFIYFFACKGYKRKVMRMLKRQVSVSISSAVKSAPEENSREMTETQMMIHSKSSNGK
SENP8 block-1: SENP8 protease inhibition; actives 1.2% (n = 330,000); inhibition, % at 10 µM; Q96LD8; purified SENP8, Z-RLRGG-aminoluciferin cleavage, luminescence; AID 2540; in the data active = inhibition above about 50%
Target sequence (Q96LD8 whole entry, looked up): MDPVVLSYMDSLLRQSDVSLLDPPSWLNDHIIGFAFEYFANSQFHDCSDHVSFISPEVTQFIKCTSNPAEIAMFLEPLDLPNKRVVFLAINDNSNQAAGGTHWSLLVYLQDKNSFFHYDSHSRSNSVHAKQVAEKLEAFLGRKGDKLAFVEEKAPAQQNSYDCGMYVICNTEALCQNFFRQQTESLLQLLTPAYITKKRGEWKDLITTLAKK
AHR act: activates the human aryl hydrocarbon receptor. P35869. activation, % at 5 µM. actives 2.5% (n = 320,000). AID 2796. AHR-responsive luciferase reporter cells, luminescence; in the data active = activation above about 47%;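 note: 0% = vehicle wells and 100% = reference agonist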
SENP6 inh: SENP6 protease inhibition; AID 2599; actives 1.8% (n = 330,000); Q9GZR1; inhibition, % at 10 µM; Recombinant SENP6 catalytic domain, aminoluciferin luminescence;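 active = inhibition above about 50% at the single tested dose, limit read from the data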;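 note: plate controls were DMSO wells with enzyme for no effect and DMSO wells lacking enzyme for full effect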
SENP8 block-2: inhibitors of human SENP8 protease | Q96LD8 | recombinant SENP8, Nedd8 substrate fluorescence | inhibition, % at 20 µM | actives 0.64% (n = 360,000); in the data active = inhibition mostly above about 40%, no sharp cut-off; inactive = mostly below about 27%
SENP7 inh: inhibitors of human SENP7 protease; recombinant SENP7, Z-RLRGG-aminoluciferin luminescence, 40 min; inhibition, % at 5 µM; actives 1.5% (n = 330,000); AID 434973;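 active = inhibition above about 50% at the single test dose, limit read from the data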;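 note: plate controls were DMSO with enzyme for no effect and no enzyme buffer wells for full effect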
EBI2 antag conf: EBI2 (human) antagonism, single concentration confirmation. shares compounds with EBI2 antag. EBI2 beta-arrestin luminescence, 7a,25-OHC antagonism. actives 29% (n = 2,400). inhibition, % at 5 µM;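 active = inhibition of at least 50%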
EBI2 agonist: EBI2 agonism counter-screen | 2,400 tested, under 10 active | shares compounds with EBI2 antag | EBI2-expressing cells, agonist mode, luminescence, 60 min; 0% vehicle, 100% 7α,25-dihydroxycholesterol control | AID 652000 | activation, % at 5 µM;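 active = activation of at least 50%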
bGal cs: inhibits E. coli beta-galactosidase, counter-screen for EBI2 antagonists; inhibition, % at 5 µM; purified beta-galactosidase, luminescent Galacton Star, 15 min; actives 1% (n = 2,400); AID 652176; shares compounds with EBI2 antag;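 active = replicate-average signal at least 3 plate SD below neutral wells, shown as high inhibition, flagging enzyme-inhibiting false positives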;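 note: 0% = DMSO wells with enzyme and 100% = wells lacking enzyme; higher means stronger loss of beta-gal luminescence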
Starred values were filed as active, the others as inactive; i = inactive; nt = no result shown. Most compounds without a hit are left out; they make up all but 5% or so of the library.

SMILES	EBI2 antag	SENP8 block-1	AHR act	SENP6 inh	SENP8 block-2	SENP7 inh	EBI2 antag conf	EBI2 agonist	bGal cs
CN(C)S(=O)(=O)c1ccc(C(=O)NCC(=O)N/N=C/c2cccs2)cc1	10	-10	-2	-10	12	-5	nt	nt	nt
O=C(/C=C/c1ccccc1)N1CCC(Cc2ccccc2)CC1	90*	-11	5	37	-1	-7	77*	-1	-20
COc1cc2c(cc1NC(=O)CSc1ccc(C)cc1)oc1ccccc12	-2	4	9	-1	-5	4	nt	nt	nt
CC(C)(C)c1ccc(Cn2cnc(-c3ccc([N+](=O)[O-])cc3)c2)cc1	51*	-11	5	3	10	-8	23	1	6
O=C1C=C(c2ccc3ncccc3c2)C[C@@H](c2ccc3c(c2)OCO3)C1	66*	1	24	1	18	6	45	-1	-4
FC(F)(F)c1cccc(Cn2cnc(NC(=S)NCCc3ccccc3)n2)c1	54*	-14	2	-16	-2	-9	42	0	-17
CCOc1ccc(NC(=S)Nc2ccccc2C2(C)CC2)cc1	60*	5	0	27	-2	0	20	2	4
O=C(COc1ccc(F)cc1)N1CCC(c2ccccc2)C1 (stereo unspecified)	57*	-4	8	-14	20	-7	27	0	3
COc1cccc(-c2cc(C(=O)N3CCN(Cc4ccccc4)CC3)no2)c1	51*	-7	0	-4	18	3	29	0	-8
O=C(COc1ccc2c(c1)OCO2)Nc1ccc(Cl)cn1	-4	-2	28	17	-2	13	nt	nt	nt
CS(=O)(=O)NCCCCCCNS(C)(=O)=O	-1	3	1	-16	5	-1	nt	nt	nt
O=C(Cc1c[nH]c2ccccc12)NCc1ccc(Cl)cc1	32	-1	4	-5	14	-2	nt	nt	nt
O=C(NC1CC(=O)N(c2ccccc2)C1)N1CCN(C(=O)c2ccco2)CC1 (stereo unspecified)	-12	-10	-2	6	6	1	nt	nt	nt
CC(=O)C1=CCC(c2ccc(Cl)c(Cl)c2)N(S(=O)(=O)c2ccc(C)cc2)C1 (stereo unspecified)	7	nt	nt	nt	9	nt	nt	nt	nt
CCOc1ccc(N2CC(C(=O)Nc3ccc(S(=O)(=O)N4CCCC4)cc3)CC2=O)cc1 (stereo unspecified)	53*	-3	2	-23	-2	17	44	1	2
COc1ccc(C(=O)N2CCN(c3ccc([N+](=O)[O-])c(-n4nc(C)cc4C)c3)CC2)cc1	59*	-4	1	-2	30	-3	24	-1	-6
CCN(CC(=O)Nc1ccc(Cl)c(S(=O)(=O)N(C)C)c1)CC(=O)NC(C)C	0	-4	3	1	10	0	nt	nt	nt
O=C(NC1CC(=O)N(c2ccc(Cl)cc2)C1)N1CCN(C(=O)c2ccco2)CC1 (stereo unspecified)	66*	8	-1	-16	12	-2	48	-1	5
COc1ccc(C(C(=O)NC2CCCC2)n2c(-c3cccs3)nc3ccccc32)cc1 (stereo unspecified)	-1	nt	nt	nt	-380	nt	nt	nt	nt
COc1ccc(N2CCN(C(=O)NC3CC(=O)N(c4ccc(OC)cc4)C3)CC2)cc1 (stereo unspecified)	46*	0	2	-16	12	6	19	-1	4
CC1CCC(NS(=O)(=O)c2ccc(Cl)nc2)CC1 (stereo unspecified)	-4	2	2	-28	0	-8	nt	nt	nt
COc1ccccc1NC(=O)c1cc(S(=O)(=O)N2CCOCC2)ccc1Cl	1	-1	14	-28	18	7	nt	nt	nt
O=C(Cn1nnc2c(sc3nc4c(c(-c5ccccc5)c32)CCC4)c1=O)c1ccccc1	29*	-6	3	3	11	-3	0	1	4
CCOc1ccc(NC(=S)NN(C)C(=S)Nc2ccc(OCC)cc2)cc1	78*	-2	13	-14	14	0	38	0	-15
CCc1nc2ccc(C(=O)NC3CCN(Cc4ccccc4)CC3)cn2c1N(CC)Cc1cccc(Br)c1	18	nt	nt	nt	-16	nt	nt	nt	nt
SMILES	EBI2 antag	SENP8 block-1	AHR act	SENP6 inh	SENP8 block-2	SENP7 inh	EBI2 antag conf	EBI2 agonist	bGal cs
COc1ccc(C)cc1S(=O)(=O)N(C)CC(=O)NCc1ccccn1	0	3	-1	-2	2	-4	nt	nt	nt
COCCOC(=O)c1c(NC(=O)CN2c3ccccc3CC2C)sc(C(N)=O)c1C (stereo unspecified)	65*	4	1	-11	3	7	31	-1	3
COc1ccccc1C1CCN(C(=O)c2ccc(Cl)cc2)CC1	88*	-14	1	-9	7	-10	70*	2	5
COc1ccc(C2c3ccc(O)cc3Oc3ncn4nc(-c5ccccn5)nc4c32)cc1OC (stereo unspecified)	38	-9	2	-20	1	-7	nt	nt	nt
CCOc1ccc(NC(=S)Nc2cccnc2)cc1	58*	-8	6	0	3	-8	24	-1	-10
Cc1ccc(S(=O)(=O)N2CCN(C(=O)c3ccc4nc[nH]c4c3)CC2)cc1	3	1	0	2	2	5	nt	nt	nt
COc1ccccc1NC(=O)CCc1c(C)nc2c(-c3ccc(F)cc3)c(C)nn2c1C	8	7	4	9	-55	0	nt	nt	nt
O=C1CN(C(=O)N[C@@H](Cc2ccccc2)C(=O)N[C@@H](Cc2ccccc2)C(=O)O)c2ccccc2N1	1	-3	0	-2	16	4	nt	nt	nt
CC1CC(C)CN(S(=O)(=O)N2CCCC(C(=O)NCCc3ccc(Cl)cc3)C2)C1 (stereo unspecified)	57*	12	1	9	2	6	52*	-1	-18
O=C(/C=C1\OCc2cc(OCc3ccccc3)ccc21)OCc1ccccc1	46*	nt	nt	nt	5	nt	32	-1	-15
CC(C)c1ccc(C(=O)NCc2ccc(Cl)cc2)cc1	61*	-4	5	12	12	-3	33	0	-10
COc1ccc(-c2noc(COc3ccc4c(c3)OCO4)n2)cc1	-13	-16	0	-37	-168	5	nt	nt	nt
COc1ccc(/C=C/C(=O)NNC(=O)C(C)Oc2ccccc2F)cc1OC (stereo unspecified)	9	-6	4	7	-365	4	nt	nt	nt
